The results in this text go back to PubChem BioAssay (NCATS).

Results filed as inconclusive are left out. Where a call stands in place of a potency, no number is given. The source made the active and inactive calls. The call rests on the fitted dose curve; in most records, active means well fitted inhibition curve with a large enough effect; inconclusive means small, poorly fitted or top-dose-only effect; inactive means flat fitted curve, though single readings scatter.
Further: nearly all actives have a fitted effect of over 65% in size.

Sequence of Glutathione peroxidase 1 (Homo sapiens) (P07203 whole entry, looked up): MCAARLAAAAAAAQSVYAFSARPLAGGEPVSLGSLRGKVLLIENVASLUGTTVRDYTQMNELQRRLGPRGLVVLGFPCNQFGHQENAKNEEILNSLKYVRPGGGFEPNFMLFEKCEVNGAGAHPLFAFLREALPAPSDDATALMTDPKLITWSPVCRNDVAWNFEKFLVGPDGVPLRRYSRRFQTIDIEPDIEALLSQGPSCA
Sequence of Phospholipid hydroperoxide glutathione peroxidase GPX4 (Homo sapiens) (P36969 whole entry, looked up): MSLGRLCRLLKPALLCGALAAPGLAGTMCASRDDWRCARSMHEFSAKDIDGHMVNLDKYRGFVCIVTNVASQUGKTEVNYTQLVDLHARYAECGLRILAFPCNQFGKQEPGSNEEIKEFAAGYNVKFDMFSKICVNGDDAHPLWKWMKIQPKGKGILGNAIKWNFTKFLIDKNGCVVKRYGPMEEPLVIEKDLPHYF

One experiment addresses Glutathione peroxidase 1 (Homo sapiens) (UniProt P07203). In words: Primary qHTS Assay for Inhibitors of Recombinant Selenoprotein Glutathione Peroxidase 1 (GPX1) (AID 1845191). The following applies: recombinant GPX1, GR-coupled NADPH fluorescence, 15 min; series mostly up to 48.8 µM. In a few lines: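 NADPH consumption tracked by fluorescence at 340/450 nm between t=0 and t=15 min, room temperature. Final mix: 10 nM GPX1, 100 nM glutathione reductase, 1 mM GSH, 0.5 mM NADPH, 0.5 mM cumene hydroperoxide, 0.01% BSA; 30 min compound–enzyme preincubation.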
As for `O=c1[nH]c2ccccc2n1CCCN1CCC(n2c(=O)[nH]c3cc(Cl)ccc32)CC1`, the Potency result is “inactive”.

As for `CC[C@@H](CO)NC(=O)[C@@H]1C=C2c3cccc4c3c(cn4C)C[C@H]2N(C)C1`, the Potency result is “inactive”. The same measure, in the same setting: the result for `COc1ccccc1N1CCNCC1` reads “inactive”; that for `C[C@H]1O[C@@H](O[C@H]2[C@@H](O)C[C@H](O[C@H]3[C@@H](O)C[C@H](O[C@H]4CC[C@@]5(C)[C@H](CC[C@@H]6[C@@H]5CC[C@]5(C)[C@@H](C7=CC(=O)OC7)CC[C@]65O)C4)O[C@@H]3C)O[C@@H]2C)C[C@H](O)[C@@H]1O`, “inactive”; that for `CC[C@@H](CO)NC(=O)[C@@H]1C=C2c3cccc4[nH]cc(c34)C[C@H]2N(C)C1`, “inactive”. Take `Cc1ccc(S(=O)(=O)N[C@@H](CCCCN)C(=O)CCl)cc1`: the Potency result is “inactive”. `Cc1cccc(C)c1NC1=NCCCS1`: the Potency entry was “inactive”. With `c1ccc(C2CC2)c(OCC2=NCCN2)c1`, the Potency entry is “inactive”.

Turning to `COC[C@@H](NC(C)=O)C(=O)NCc1ccccc1`, the Potency entry is “inactive”. With `CCC1(C2=NCCN2)Cc2ccccc2O1` (stereo not drawn), the Potency result was “inactive”. For the compound `NCC(O)c1ccc(O)cc1` (stereo not drawn), the Potency result is “inactive”. Still for that read-out and setting: the value for `CCCN1CCC[C@@H]2Cc3nc(N)ncc3C[C@H]21` was “inactive”. On the same count and under the same terms, the value for `CNCC(O)c1ccc(O)cc1` (stereo not drawn) was “inactive”. On to `NN=C(N)N`, for which the Potency entry is “inactive”. On to `C[C@@H]1O[C@@H](O[C@H]2C[C@@H](O)[C@]3(CO)[C@H]4[C@H](O)C[C@]5(C)[C@@H](C6=CC(=O)OC6)CC[C@]5(O)[C@@H]4CC[C@]3(O)C2)[C@H](O)[C@H](O)[C@H]1O`, for which the Potency result was “inactive”. Same read-out and setting: the result for `CC(C)=CCOc1c2occc2cc2ccc(=O)oc12` reads “inactive”; that for `NCC1(CC(=O)O)CCCCC1`, “inactive”; that for `Cc1cccc(C)c1NC(=O)CN1CCCC1=O`, “inactive”. Still for that read-out and setting: the result for `O=C1NCN(c2ccccc2)C12CCN(CC1COc3ccccc3O1)CC2` (stereo not drawn) reads “inactive”; that for `Fc1ccc(C(OCCN2CCN(CCCc3ccccc3)CC2)c2ccc(F)cc2)cc1`, “inactive”.

The target of a further experiment is Phospholipid hydroperoxide glutathione peroxidase GPX4 (Homo sapiens) (UniProt P36969). Briefly: Primary qHTS Assay for Inhibitors of Recombinant Selenoprotein Glutathione Peroxidase 4 (GPX4) (AID 1845192). Particulars: recombinant GPX4, GR-coupled NADPH fluorescence, 15 min; series mostly up to 50 µM. In a few lines:
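NADPH consumption followed by fluorescence at 340/450 nm, t=0 and after 15 min at room temperature. Reaction started with cumene hydroperoxide (0.5 mM final) after 30 min compound–GPX4 preincubation; final 200 nM GPX4, 100 nM GR, 1 mM GSH, 0.5 mM NADPH.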
Background: Quantitative high-throughput screening tests each substance at several concentrations.
As to `COc1ccc(C(CN(C)C)C2(O)CCCCC2)cc1` (stereo not drawn), the Potency result was “inactive”. With `Cc1ncc(CNC(=O)N(CCCl)N=O)c(N)n1`, the Potency entry is “inactive”. As for `Nc1ccncc1`, the Potency entry was “inactive”. Same read-out and setting: the value for `CN1C[C@H](CNC(=O)OCc2ccccc2)C[C@@H]2c3cccc4c3c(cn4C)C[C@H]21` was “inactive”; that for `O=c1[nH]c2ccccc2n1CCCN1CCC(n2c(=O)[nH]c3cc(Cl)ccc32)CC1` was “inactive”; that for `CC[C@@H](CO)NC(=O)[C@@H]1C=C2c3cccc4c3c(cn4C)C[C@H]2N(C)C1` was “inactive”. Still for that read-out and setting: the value for `COc1ccccc1N1CCNCC1` was “inactive”. For the compound `c1ccc(C2CC2)c(OCC2=NCCN2)c1`, the Potency entry was “inactive”.

For the compound `NCC(O)c1ccc(O)cc1` (stereo not drawn), the Potency result was “inactive”. The same measure, in the same setting: the result for `NN=C(N)N` reads “inactive”; that for `C[C@@H]1O[C@@H](O[C@H]2C[C@@H](O)[C@]3(CO)[C@H]4[C@H](O)C[C@]5(C)[C@@H](C6=CC(=O)OC6)CC[C@]5(O)[C@@H]4CC[C@]3(O)C2)[C@H](O)[C@H](O)[C@H]1O`, “inactive”. Same read-out and setting: the value for `CC(C)=CCOc1c2occc2cc2ccc(=O)oc12` was “inactive”; that for `NCC1(CC(=O)O)CCCCC1` was “inactive”.
